Laboratory results taken from PubChem BioAssay AID1159580 (chemical genetic matrix, 2015).
Where “and” joins values, the source holds several entries; their conditions need not be identical. Identical values can stand only once. About 2,000 (36%) of roughly 5,500 compounds were called active. Another 18% or so got no clear call; they are omitted. No stated cut-off is given here; in the data, active means normalized growth mostly below about 0.91 (no sharp cut-off); inconclusive means no clear call, values can overlap the other calls; inactive means mostly above about 0.92. The list shows a part of the results.

Test: chemical genetic growth profiling, strain panel (AID 1159580);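 further: tested at 20 µM; growth read once vehicle control cultures reached saturation at 30 °C; 1 = growth at the plate median or of vehicle wells; lower values mean less growth of the strain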
Settings: S. cerevisiae deletion strains, growth OD

Measured: normalized growth

CCn1nc(C(=O)O)c(=O)c2cc3c(cc21)OCO3
inactive: locus YAL013W, strain DEP1, hits give low values 1.01 | locus YAL021C, strain ccr4, hits give low values 1 | locus YAL026C, strain drs2, hits give low values 0.999 | locus YAL030W, strain snc1, hits give low values 1.01 | locus YAL040C, strain CLN3, hits give low values 0.955 | locus YBL061C, strain skt5, hits give low values 1.02 | locus YBR009C, strain hhf1, hits give low values 0.989 | locus YBR021W, strain FUR4, hits give low values 1.03 | locus YBR023C, strain chs3, hits give low values 1.03 | locus YBR171W, strain sec66, hits give low values 1 | locus YBR229C, strain ROT2, hits give low values 1.01 | locus YBR231C, strain swc5, hits give low values 1.03 | locus YBR279W, strain paf1, hits give low values 1 | locus YCL011C, strain gbp2, hits give low values 0.987 | locus YCL016C, strain dcc1, hits give low values 0.99 | locus YCL029C, strain bik1, hits give low values 1.01 | locus YCL069W, strain vba3, hits give low values 1.01 | locus YCR088W, strain abp1, hits give low values 1 | locus YDL005C, strain med2, hits give low values 0.998 | locus YDL035C, strain GPR1, hits give low values 1 | locus YDL040C, strain nat1, hits give low values 1.01 | locus YDL074C, strain BRE1, hits give low values 1.04 | locus YDL101C, strain DUN1, hits give low values 1.01 | locus YDL134C, strain PPH21, hits give low values 1 | locus YDL185W, strain tfp1, hits give low values 1.03 | locus YDL192W, strain arf1, hits give low values 1.03 | locus YDR001C, strain nth1, hits give low values 0.996 | locus YDR069C, strain doa4, hits give low values 1.02 | locus YDR101C, strain arx1, hits give low values 0.992 | locus YDR137W, strain rgp1, hits give low values 0.949 | locus YDR150W, strain NUM1, hits give low values 1.01 | locus YDR159W, strain sac3, hits give low values 0.959 | locus YDR162C, strain NBP2, hits give low values 1.01 | locus YDR195W, strain ref2 1.01 | locus YDR297W, strain sur2, hits give low values 1.01 | locus YDR318W, strain mcm21, hits give low values 1.02 | locus YDR334W, strain swr1, hits give low values 1 | locus YDR335W, strain msn5, hits give low values 1.01 | locus YDR363W, strain ESC2, hits give low values 0.967 | locus YDR388W, hits give low values 1.02 | locus YDR392W, strain spt3, hits give low values 0.987 | locus YDR502C, strain sam2, hits give low values 1.02 | locus YEL003W, strain gim4, hits give low values 1.02 | locus YEL037C, strain rad23, hits give low values 1.01 | locus YEL061C, strain CIN8 (second series), hits give low values 1.01 | locus YEL061C, strain CIN8, hits give low values 1.01 | locus YER002W, strain NOP16, hits give low values 1.02 | locus YER015W, strain faa2, hits give low values 1.02 | locus YER016W, strain bim1, hits give low values 0.996 | locus YER110C, hits give low values 1.02 | locus YER111C, strain swi4, hits give low values 1 | locus YER155C, strain BEM2 (second series), hits give low values 1.06 | locus YER155C, strain BEM2, hits give low values 0.999 | locus YER167W, strain BCK2, hits give low values 0.993 | locus YFR010W, strain ubp6, hits give low values 1.03 | locus YGL078C, strain dbp3, hits give low values 1.01 | locus YGL086W, strain mad1, hits give low values 1 | locus YGL167C, strain pmr1, hits give low values 1.03 | locus YGL173C, strain kem1, hits give low values 1.01 | locus YGL227W, strain vid30, hits give low values 1.01 | locus YGL240W, strain doc1, hits give low values 1.03 | locus YGL248W, strain PDE1, hits give low values 1.03 | locus YGL253W, strain hxk2, hits give low values 1.01 | locus YGR078C, strain PAC10, hits give low values 1.02 and 1.01 | locus YGR135W, strain pre9, hits give low values 1.04 | locus YGR252W, strain gcn5, hits give low values 1.05 | locus YHR013C, strain ard1, hits give low values 1 | locus YHR027C, strain rpn1, hits give low values 1.01 | locus YHR030C, strain SLT2, hits give low values 1.01 and 0.999 | locus YHR079C, strain IRE1 (second series), hits give low values 1.01 | locus YHR079C, strain IRE1, hits give low values 0.999 | locus YHR094C, strain hxt1, hits give low values 1.01 | locus YHR129C, strain ARP1, hits give low values 1 | locus YHR142W, strain chs7, hits give low values 1.01 | locus YHR200W, strain rpn10, hits give low values 1.03 | locus YIL066C, strain RNR3, hits give low values 1.01 | locus YIL073C, strain SPO22, hits give low values 1.04 | locus YIL125W, strain kgd1, hits give low values 1.01 | locus YIR030C, strain dcg1, hits give low values 1.01 | locus YJL092W, strain hpr5, hits give low values 1.02 | locus YJL095W, strain BCK1 (second series), hits give low values 1.02 | locus YJL095W, strain BCK1, hits give low values 1.04 and 0.983 | locus YJL115W, strain asf1, hits give low values 1.01 | locus YJL129C, strain trk1, hits give low values 1.02 | locus YJL134W, strain LCB3, hits give low values 1.01 | locus YJL154C, strain vps35, hits give low values 1.02 | locus YJL164C, strain tpk1, hits give low values 1 | locus YJL166W, strain qcr8, hits give low values 1.05 | locus YJL168C, strain set2, hits give low values 1.02 | locus YJL187C, strain SWE1 (second series), hits give low values 1.03 | locus YJL187C, strain SWE1, hits give low values 1.02 | locus YJR043C, strain POL32, hits give low values 0.999 | locus YJR066W, strain TOR1, hits give low values 0.974 | locus YJR075W, strain HOC1, hits give low values 1.03 | locus YKL009W, strain mrt4, hits give low values 1.03 | locus YKL068W, hits give low values 0.999 | locus YKL085W, strain MDH1 (second series), hits give low values 1.03 | locus YKL085W, strain MDH1, hits give low values 1.03 | locus YKL160W, strain elf1, hits give low values 1.02 | locus YKR001C, strain vps1, hits give low values 1 | locus YKR026C, strain gcn3, hits give low values 0.993 | locus YKR091W, strain srl3, hits give low values 1.02 | locus YLL001W, strain dnm1, hits give low values 1.02 | locus YLL026W, hits give low values 1 | locus YLL041C, strain sdh2, hits give low values 1.01 | locus YLR027C, strain aat2, hits give low values 1 | locus YLR039C, strain RIC1, hits give low values 0.967 | locus YLR058C, strain SHM2, hits give low values 1.02 | locus YLR102C, strain apc9, hits give low values 1.01 | locus YLR113W, strain HOG1, hits give low values 1 | locus YLR221C, strain rsa3, hits give low values 1.02 | locus YLR258W, strain gsy2, hits give low values 1.01 | locus YLR262C, strain YPT6 (second series), hits give low values 0.964 | locus YLR262C, strain YPT6, hits give low values 0.978 | locus YLR268W, strain sec22, hits give low values 1.02 | locus YLR320W, strain mms22, hits give low values 1 | locus YLR330W, strain CHS5, hits give low values 1.01 | locus YLR342W, strain FKS1 (second series), hits give low values 1.01 | locus YLR342W, strain FKS1, hits give low values 1.02 | locus YLR357W, strain rsc2, hits give low values 1.02 | locus YLR370C, strain arc18, hits give low values 1.02 | locus YLR371W, strain rom2, hits give low values 1.01 | locus YLR384C, strain iki3, hits give low values 1.01 | locus YLR418C, strain cdc73, hits give low values 1.07 | locus YML016C, strain PPZ1, hits give low values 1.01 | locus YML032C, strain rad52, hits give low values 1.03 | locus YML120C, strain ndi1, hits give low values 1 | locus YML124C, strain tub3, hits give low values 1.02 | locus YMR058W, strain fet3, hits give low values 1.01 | locus YMR078C, strain ctf18, hits give low values 1.02 | locus YMR125W, strain sto1, hits give low values 1.02 | locus YMR129W, hits give low values 1.01 | locus YMR205C, strain PFK2, hits give low values 1.02 | locus YMR223W, strain ubp8, hits give low values 1.03 | locus YMR231W, strain pep5, hits give low values 1.01 | locus YMR307W, strain GAS1, hits give low values 1.06 | locus YNL067W, strain RPL9B, hits give low values 1.03 | locus YNL071W, strain lat1, hits give low values 1 | locus YNL153C, strain GIM3, hits give low values 1.02 | locus YNL175C, strain NOP13, hits give low values 0.997 | locus YNL183C, strain NPR1, hits give low values 0.928 | locus YNL197C, strain WHI3, hits give low values 0.994 | locus YNL209W, strain ssb2, hits give low values 1 | locus YNL224C, strain SQS1, hits give low values 0.99 | locus YNL233W, strain BNI4, hits give low values 1.02 | locus YNL248C, strain rpa49, hits give low values 0.952 | locus YNL250W, strain rad50, hits give low values 1.02 | locus YNL271C, strain bni1, hits give low values 1.02 | locus YNL298W, strain CLA4, hits give low values 1.02 | locus YNL307C, strain MCK1, hits give low values 1.03 | locus YNL322C, strain KRE1 (second series), hits give low values 1.01 | locus YNR049C, strain mso1, hits give low values 1.01 | locus YNR052C, strain pop2, hits give low values 1.01 | locus YOL012C, strain htz1 1.6 | locus YOL147C, strain pex11, hits give low values 1.01 | locus YOR001W, strain rrp6, hits give low values 1.03 | locus YOR061W, strain CKA2, hits give low values 1.01 | locus YOR069W, strain VPS5, hits give low values 1.01 | locus YOR070C, strain gyp1, hits give low values 1 | locus YOR080W, strain dia2, hits give low values 1.03 | locus YOR083W, strain WHI5 (second series), hits give low values 0.976 | locus YOR083W, strain WHI5, hits give low values 1.05 | locus YOR106W, strain vam3, hits give low values 1.02 | locus YOR136W, strain idh2, hits give low values 1.02 | locus YOR144C, strain elg1, hits give low values 1.01 | locus YOR184W, strain ser1, hits give low values 1.03 | locus YOR231W, strain MKK1, hits give low values 1 | locus YOR265W, strain rbl2, hits give low values 1 | locus YOR270C, strain vph1, hits give low values 1.02 | locus YOR290C, strain snf2, hits give low values 1 | locus YOR316C, strain cot1, hits give low values 1.02 | locus YPL051W, strain arl3, hits give low values 1.02 | locus YPL055C, strain LGE1, hits give low values 1.04 and 1.01 | locus YPL078C, strain atp4, hits give low values 1.03 | locus YPL106C, strain sse1, hits give low values 0.989 | locus YPL240C, strain hsp82, hits give low values 0.999 | locus YPL241C, strain CIN2, hits give low values 1.01 | locus YPL256C, strain CLN2, hits give low values 0.998 | locus YPR119W, strain clb2, hits give low values 1.02 | locus YPR141C, strain kar3, hits give low values 1.01 | locus YPR163C, strain tif3, hits give low values 1.02 | locus YPR167C, strain met16, hits give low values 1.01 | strain wtn01, hits give low values 1.02
